Pf growth 48h – inhibits P. falciparum growth in the first generation, 48 h; P. falciparum luciferase growth in erythrocytes, 48 h; Potency, µM (doses to about 28.7 µM), inactives show at the top dose activity change, negative = inhibition, usual class: inhibitors; 5.9% of 310,000 active; note: % is set by controls: 0 for no effect and ±100 for the full control effect
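Here the parasites carry a stable luciferase gene and grow inside erythrocytes in Albumax-based RPMI medium with compound for one erythrocytic cycle. Activity is scored as loss of luminescent signal.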
AMA1 RON2 block – inhibitors of Plasmodium falciparum AMA1-RON2 interaction; Potency, µM (titrated, usually from 58.2 µM), for the others: at the top dose activity change, negative = inhibition, actives largely listed as inhibitors; AID 720542; 0.2% of 360,000 active; AlphaScreen AMA1-biotinylated RON2 peptide binding;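 note: 0% = vehicle wells and -100% = peptide control; nearly all actives have a fitted effect of over 45% in size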
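AMA1 (3D7) with his tag at 25 nM final met compounds first, then biotinylated RON2 peptide at 25 nM; detection used donor plus acceptor beads, 10 µg/mL apiece, read by AlphaScreen after 30 min at room temperature.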
Pf growth 96h – P. falciparum growth inhibition at 96 hour, primary screen for plastid delayed-death inhibitors; P. falciparum luciferase reporter growth, 96 h; Potency, µM (top dose mostly 28.7 µM), for inactives: at the top dose activity change, negative = inhibition, usual class: inhibitors; 6.9% of 320,000 active; note: % is set by controls: 0 for no effect and ±100 for the full control effect
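Two parasite generations (96 h, 37 C, 5% CO2) of compound exposure in infected erythrocytes (0.05% parasitemia, 2% hematocrit). Luciferase-reporter P. falciparum; decreased luminescence indicates inhibited growth, aimed at apicoplast-acting delayed death.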
SARS PLP yeast – inhibitors of SARS-CoV papain-like protease in yeast. S. cerevisiae expressing SARS-CoV PLpro, growth rescue. 0.19% of 330,000 active. Potency, µM (series often up to 32.9 µM), for inactives: top-dose activity, positive = growth rescue, usual class: activators; calls by dose curve; note: 0% is about no effect; nearly all actives have a fitted effect of over 55% in size
Numbers without * were called inactive; [ ] = dose if it differs, or a comment. Most compounds without a hit are left out; they make up all but 9.4% or so of the library. Unless noted, calls come from the whole dose curve; as a rule, active = well fitted curve in the direction sought with a large enough effect; inconclusive = small, poorly fitted or top-dose-only effect, or another doubt; inactive = no such curve, though single readings can be large; an effect the other way counts as inactive or inconclusive. Potency is the fitted concentration of half-maximal effect.

How did COc1ccc(N2CCN(C(=O)C(=O)c3cn(CC(=O)N4CCCCCC4)c4ccccc34)CC2)cc1 do in these assays?
Pf growth 48h: inconclusive; AMA1 RON2 block: -22%; Pf growth 96h: 10µM*; SARS PLP yeast: -6%

What do the screens show for `CCCNC(=O)CN(C)S(=O)(=O)c1ccc(F)cc1`?
Pf growth 48h: -8%; AMA1 RON2 block: -1%; Pf growth 96h: 12%; SARS PLP yeast: 3%

How did FC(F)Oc1ccc(-c2csc(Cc3nnc4n3CCCCC4)n2)cc1 do in these assays?
Pf growth 48h: inconclusive; AMA1 RON2 block: -1%; Pf growth 96h: inconclusive; SARS PLP yeast: 2%

How did O=C(C(NS(=O)(=O)c1cccs1)c1ccccc1)N1CCN(c2ccccc2)CC1 (stereo not given) do in these assays?
Pf growth 48h: inconclusive; AMA1 RON2 block: -4%; Pf growth 96h: 12µM*; SARS PLP yeast: -2%

What do the screens show for `Nc1ccc(-c2nc3c(Cl)cc(N)cc3[nH]2)cc1`?
Pf growth 48h: inconclusive; AMA1 RON2 block: -16%; Pf growth 96h: 9.3µM*; SARS PLP yeast: 1%

What do the screens show for `Cc1cc(N(C(=O)c2ccco2)C(C(=O)NC2CCCCC2)c2ccccc2)ccc1-n1cnnn1` (stereo not given)?
Pf growth 48h: 9.3µM*; AMA1 RON2 block: 0%; SARS PLP yeast: -2%

What do the screens show for `CCOC(=O)c1c(C)[nH]c(C2=NNC(=Nc3ccc(OCC)cc3)SC2)c1C`?
Pf growth 48h: inconclusive; AMA1 RON2 block: -21%; Pf growth 96h: 15µM*; SARS PLP yeast: -3%

What do the screens show for `O=C(O)C1C2C=CC(C2)C1C(=O)NCc1ccco1` (stereo not given)?
Pf growth 48h: -7%[5.75 µM]; AMA1 RON2 block: -13%; Pf growth 96h: -13%; SARS PLP yeast: 1%

How did COc1ccc(-c2nnc3c4ccccc4c(C)nn23)cc1S(=O)(=O)N1CCN(CCO)CC1 do in these assays?
Pf growth 48h: 4.7µM*; AMA1 RON2 block: 3%; Pf growth 96h: 2.6µM*; SARS PLP yeast: -13%

What do the screens show for `CC1(C)Cc2c(sc(NC(=O)C(C)(C)C)c2C#N)C(C)(C)N1`?
Pf growth 48h: inconclusive; AMA1 RON2 block: 1%; Pf growth 96h: 3.3µM*; SARS PLP yeast: 27%

How did Cc1ccc(CC(=O)c2ccc(Cl)cc2)cc1 do in these assays?
Pf growth 48h: 102%; AMA1 RON2 block: 1%; Pf growth 96h: 39%; SARS PLP yeast: 0%

Results for O=C(NC(=S)Nc1ccc(F)c(Cl)c1)C1CC1 ?
Pf growth 48h: -37%; AMA1 RON2 block: 0%; Pf growth 96h: -6%; SARS PLP yeast: 19%

How did O=C(CCCOc1ccccc1)Nc1ccccc1C(F)(F)F do in these assays?
Pf growth 48h: -9%; AMA1 RON2 block: 0%; Pf growth 96h: inconclusive; SARS PLP yeast: 22%

How did COc1ccc(Cn2c(CCC(=O)N3CCN(c4ccccn4)CC3)nc3ncccc3c2=O)cc1 do in these assays?
Pf growth 48h: 12µM*; AMA1 RON2 block: -9%; Pf growth 96h: inconclusive; SARS PLP yeast: 15%

How did COc1ccc2[nH]c(C(=O)N3CCCN(Cc4ccc(F)cc4)CC3)cc2c1 do in these assays?
Pf growth 48h: 49%; AMA1 RON2 block: -8%; Pf growth 96h: 43%; SARS PLP yeast: -1%

What do the screens show for `COc1ccc(-c2cc3nc(-c4ccccc4)cc(N4CCC(O)CC4)n3n2)cc1`?
Pf growth 48h: 10µM*; AMA1 RON2 block: 27%; Pf growth 96h: -15%; SARS PLP yeast: -2%

Results for O=C(COC(=O)c1ccc([N+](=O)[O-])o1)Nc1cccc(S(=O)(=O)N2CCCCC2)c1 ?
Pf growth 48h: -14%; AMA1 RON2 block: -4%; Pf growth 96h: -1%; SARS PLP yeast: -1%

Results for O=C(O)CCCCCCCCc1cn(CC2CCCCC2)nn1 ?
Pf growth 48h: -12%; AMA1 RON2 block: 6%; Pf growth 96h: inconclusive

Results for COc1cc(C2C(C#N)=C(N)Oc3c2ccc2ccccc32)ccc1OCC(=O)Nc1ccccc1C (stereo not given) ?
Pf growth 48h: 10µM*; AMA1 RON2 block: 2%; Pf growth 96h: inconclusive; SARS PLP yeast: 2%

What do the screens show for `N#Cc1ccc(CSc2ncnc3c2cnn3Cc2ccccc2)cc1`?
Pf growth 48h: inconclusive; AMA1 RON2 block: 14%; Pf growth 96h: 7.4µM*; SARS PLP yeast: -3%

Results for CCN(CC)S(=O)(=O)c1ccc(NCC2COc3ccccc3O2)c([N+](=O)[O-])c1 (stereo not given) ?
Pf growth 48h: inconclusive; AMA1 RON2 block: -21%; Pf growth 96h: inconclusive; SARS PLP yeast: 2%

What do the screens show for `COc1ccccc1C(=O)n1nc(-c2cccnc2)nc1NCc1ccccc1`?
Pf growth 48h: inconclusive; AMA1 RON2 block: -29%; Pf growth 96h: -37%[1.15 µM]; SARS PLP yeast: -1%

How did O=C(O)CCCCCCCCCCCNC(=O)NC12CC3CC(CC(C3)C1)C2 do in these assays?
Pf growth 48h: 30%; AMA1 RON2 block: 2%; Pf growth 96h: 2.1µM*; SARS PLP yeast: 2%

How did CC(=O)Cn1c(CN2CCN(C(=O)c3ccco3)CC2)nc2c1c(=O)n(C)c(=O)n2C do in these assays?
Pf growth 48h: -14%; AMA1 RON2 block: -3%; Pf growth 96h: 6%; SARS PLP yeast: -5%

How did CCOC(=O)C1=C(N)OC2=C(C(=O)CCC2)C12C(=O)N1c3c(ccc(C)c32)C(C)=CC1(C)C (stereo not given) do in these assays?
Pf growth 48h: inconclusive; AMA1 RON2 block: 1%; Pf growth 96h: 12µM*; SARS PLP yeast: inconclusive

Results for CCOC(=O)N1CC=C2C(C#N)=C(N)C(C#N)(C#N)[C@H](c3ccc(OCC)c(OCC)c3)[C@H]2C1 ?
Pf growth 48h: 5.2µM*; AMA1 RON2 block: -5%; Pf growth 96h: 8%; SARS PLP yeast: 0%

How did COc1cc(C)nc(NS(=O)(=O)c2ccccc2)n1 do in these assays?
Pf growth 48h: 3%; AMA1 RON2 block: 1%; SARS PLP yeast: -4%

What do the screens show for `Cc1ccc(CSCCNC(=O)CCSc2ccccc2)cc1`?
Pf growth 48h: -19%; AMA1 RON2 block: -1%; Pf growth 96h: -3%; SARS PLP yeast: -9%

What do the screens show for `Cc1ccc(OCC(=O)N2CCc3ccccc3C2)cc1C`?
AMA1 RON2 block: 0%

Results for COC(=O)c1cccc(Nc2nc(-c3ccncc3)nc3ccccc23)c1 ?
Pf growth 48h: 1.9µM*; AMA1 RON2 block: 0%; Pf growth 96h: inconclusive; SARS PLP yeast: -5%

How did CCOc1ccc(N=C2NN=C(c3cc(C)n(CC4CCCO4)c3C)CS2)cc1 (stereo not given) do in these assays?
Pf growth 48h: inconclusive; AMA1 RON2 block: 8%; Pf growth 96h: 2.1µM*; SARS PLP yeast: 0%

How did Cc1ccccc1Nc1nc2ccccc2s1 do in these assays?
Pf growth 48h: 125%; AMA1 RON2 block: 7%; Pf growth 96h: 134%; SARS PLP yeast: -36%

What do the screens show for `COc1ccc(CCNC(=O)/C=C/c2ccc3ccccc3n2)cc1OC`?
Pf growth 48h: inconclusive; AMA1 RON2 block: 4%; Pf growth 96h: 8.3µM*; SARS PLP yeast: -3%

Bioassay records deposited in PubChem by National Center for Advancing Translational Sciences (NCATS).
